# Test results reported in PubChem BioAssay (Tox21).
# Results filed as inconclusive are left out. Some compounds were tested as several samples or in several runs, with calls that do not always agree. Activity calls are given as the source filed them. The call rests on the fitted dose curve; in most records, active means well fitted cell-killing curve with a large enough effect in the repeat runs; inconclusive means weak or mixed curves, or effect the other way; inactive means flat fitted curve, though single readings scatter.
# Assay: qHTS RealTime-Glo MT Cell Viability Assay in HEK293 cells - 24 hour (AID 1224886); further: nearly all actives have a fitted effect of over 50% in size; on activity change, negative = cytotoxicity: top concentration of the series differs between compounds
# Conditions: RealTime-Glo luminescence; series mostly up to 76.8 µM; activity change, negative = cytotoxicity: at the top concentration
# From the text: National Center for Advancing Translational Sciences [NCATS]
# NIH Chemical Genomics Center [NCGC]
# U.S. Environmental Protection Agency [EPA]
# National Institutes of Environmental Health Sciences [NIEHS]
# National Toxicology Program [NTP]
# U.S. Food and Drug Administration [FDA]
# Measure of cell viability is critical in the cell-base assay. Analysis of cell viability is necessary for the characterization of cell responses to cytotoxic drugs and environmental stress. A RealTime-Glo MT Cell Viability Assay to monitor cell viability in real time of continues cell culture during 40 hours of compound treatment was used to screen Tox21 10K library compounds in Hek293 cells. The RealTime-Glo MT Cell Viability Assay is a nonlytic, homogeneous, bioluminescent method to measure cell viability in real time using a simple, plate-based method. The assay involves adding NanoLuc luciferase and a cell-permeant prosubstrate to cells in culture. Viable cells reduce the proprietary prosubstrate to generate a substrate for NanoLuc luciferase. This substrate diffuses from cells into the surrounding culture medium, where it is rapidly used by the NanoLuc Enzyme to produce a luminescent signal. The signal correlates with the number of viable cells, making the assay well suited for cytotoxicity studies.
# Tox21 Assay Protocol Summary:
# The mixture of Hek293 cell suspension and reagents were dispensed at 600cells/6 ul/well in 1536-well tissue culture treated black solid bottom plates using a Multidrop dispenser. After the assay plates were incubated at a 37 C/5% CO2 incubator for 5 hours, 23 nL of compounds dissolved in DMSO, positive and negative controls was transferred to the assay plate by a pintool work station. The plates were incubated at 37 C for 40 hours. The luminescence intensity were measured at 0h, 8h, 16h, 24h, 32h and 40h time points using ViewLux plate reader during compound treatment.
# On the % scale 0 is the no-effect control and ±100 the full control effect; potency means the concentration at half of the fitted maximal effect.
Structure (SMILES),"activity change, negative = cytotoxicity",Potency
N#CC(Br)(Br)C(N)=O,-0.592% (inactive),–
O=C(Cl)OCc1ccccc1,10.8% (inactive),–
C[C@@H](N)[C@@H](O)c1ccccc1,2.83% [at 35.3 µM] (inactive),–
O=C(Cl)/C=C/C(=O)Cl,20.1% (inactive),–
CN(C)CCN(C)C,8.14% (inactive),–
CC(C)C(C)(N)C#N (stereo not given),-5.21% (inactive),–
CC(C)[C@]12CC(=O)[C@H](C)[C@H]1C2,-6.09% (inactive),–
CCCOC(=O)c1cncn1C(C)c1ccccc1 (stereo not given),5.18% [at 35.3 µM] (inactive),–
Nc1c(Cl)c(F)nc(OCC(=O)O)c1Cl,9.39% (inactive),–
CCCCCCCCSC(=O)Oc1cc(Cl)nnc1-c1ccccc1,-2.71% (inactive),–
CCCN1CCC[C@@H]2Cc3nc(N)ncc3C[C@H]21,-0.435% [at 35.3 µM] (inactive),–
CON(C)C(=O)Nc1ccc(Br)cc1,-0.0081% (inactive),–
COc1cccc([C@@]2(O)CCCC[C@@H]2CN(C)C)c1,1.71% [at 35.3 µM] (inactive),–
C=CCC1(C(C)CC)C(=O)NC(=O)NC1=O (stereo not given),1.78% [at 35.3 µM] (inactive),–
O=C(O)c1c(Cl)ccc2cc(Cl)cnc12,13.3% (inactive),–
CC(C)(C)NC[C@H](O)c1ccc(O)cc1Cl,4.98% [at 35.3 µM] (inactive),–
CCN(CC)CCOC(=O)C(O)(c1ccccc1)c1ccccc1,0.605% [at 35.3 µM] (inactive),–
CC[C@@H](CO)NC(=O)[C@@H]1C=C2c3cccc4c3c(cn4C)C[C@H]2N(C)C1,-6.36% [at 35.3 µM] (inactive),–
O=C/C=C/c1ccco1,7.74% (inactive),–
CCOC(=O)Nc1cccc(OC(=O)Nc2ccccc2)c1,-27.4% (inactive),–

Structure (SMILES),"activity change, negative = cytotoxicity",Potency
ClC1=C(Cl)C2(Cl)C(CBr)CC1(Cl)C2(Cl)Cl (stereo not given),–,49 µM (active) and inactive
NC(=O)OCCCc1ccccc1,-1.3% [at 35.3 µM] (inactive),–
ClCCCCl,12.5% (inactive),–
C=CC1(C)OC(=O)N(c2cc(Cl)cc(Cl)c2)C1=O (stereo not given),–,inactive
COc1ccccc1OC,15.2% (inactive),–
COP(=O)(OC)O/C(C)=C/C(=O)N(C)C,9.63% (inactive),–
CCCCS(=O)(=O)Cl,1% (inactive),–
CCCCCCC(=O)CCCCCC/C=C/C[C@@H](O)[C@H](O)[C@@](N)(CO)C(=O)O,-0.165% [at 15.8 µM] (inactive),–
ClCCCCCCCl,14.7% (inactive),–
CC(Cl)(Cl)Cl,-2.06% (inactive),–
COP(=O)(O)OC,-3.96% (inactive),–
CNC(=O)Oc1ccccc1C(C)C,4.12% (inactive),–
CC(C)c1ccc(O)cc1,-0.319% (inactive),–
CN(C)CCc1c[nH]c2cccc(OP(=O)(O)O)c12,-1.48% (inactive),–
COc1cccc(C=O)c1,3.33% (inactive),–
CCc1cc(OC)c(C[C@H](C)N)cc1OC,-26.8% (inactive),–
CCN[C@H](C)Cc1cccc(C(F)(F)F)c1,-6.26% (inactive),–
O=c1[nH]c2ccccc2o1,-8.75% (inactive),–
N#CN=C1SCCN1Cc1ccc(Cl)nc1,-1.93% (inactive),–
O=C1CC(=O)NC(=O)N1,10.4% (inactive),–
